Laboratory results reported in PubChem BioAssay (Tox21).
Activity calls are given as the source filed them. The call rests on the fitted dose curve; in most records, active means well fitted curve in the direction sought with a large enough effect in the repeat runs; inconclusive means weak or mixed curves; inactive means flat fitted curve, though single readings scatter.

test: qHTS assay to test for compound auto fluorescence at 460 nm (blue) in HepG2 cells (AID 720687); details: autofluorescence 405/460 nm, 1 h; series mostly up to 91.3 µM; fluorescence, % of fluorescent control: at the top concentration
Excerpt: U.S. Tox21 Program National Center for Advancing Translational Sciences [NCATS] NIH Chemical Genomics Center [NCGC] U.S. Environmental Protection Agency [EPA] National Institutes of Environmental Health Sciences [NIEHS] National Toxicology Program [NTP] U.S. Food and Drug Administration [FDA] Tox21 Assay Overview: Compound auto fluorescence often interferes with screening of the compound library against various biological targets and signaling pathways. Some of these compounds may have fluorophoric properties. Such properties may interfere with the assay outputs resulting in false positives and/or negatives. To decrease such complications and ensure the compound activities are relevant in terms of biological response, the Tox21 10K compound library was screened for auto fluorescence. From the fluorophores used as reporter signals in our screening assays, the auto fluorescence equivalencies of compounds against three fluorophores have been evaluated: Triamterene, Fluorescein and Rose Bengal sodium for blue, green and red fluorescence, respectively. The fluorescence intensities were measured using Excitation/Emission wavelengths at 405/460nm, 485/535nm and 540/590nm for blue, green and red labels, respectively. This assay includes the blue fluorescence data.
Tox21 Assay Protocol Summary: 2,000 HepG2 cells in 5 uL of culture medium (MEM containing 10% FBS) per well were dispensed into black wall/clear bottom 1536-well plates using a Multidrop Combi Dispenser (ThermoFisher Scientific, Waltham, MA). The assay plates were incubated overnight at 37 C to allow cell attachment to the well bottom, followed by the transfer of 23 nL compound or DMSO vehicle by a pintool work station (Kalypsys , San Diego, CA). After the assay plates were incubated for 1 hr at 37 C and 5% CO2, fluorescence intensities in the assay plates were measured by an Envision (PerkinElmer, Shelton, CT) plate reader using three labels for measuring blue, green and red fluorescence at […] 460, 535 and 590 nm respectively.
On the % scale 0 is the no-effect control and ±100 the full control effect; potency means the concentration at half of the fitted maximal effect; tags describe the fitted curve by direction and shape or compound fluorescence and quenching.

Structure (SMILES) | fluorescence, % of fluorescent control | Potency
CC(C)=CCC1C(=O)N(c2ccccc2)N(c2ccccc2)C1=O | -0.0544% [at 46 µM] (inactive) | 
FC(F)(F)c1ccccc1Cl | -0.0273% [at 95.7 µM] (inactive) | 
CC(=O)Oc1ccc([N+](=O)[O-])cc1CCl | -0.496% (inactive) | 
CCCC(C(=O)OCCN(CC)CC)(c1ccccc1)c1ccccc1 | 0.104% [at 46 µM] (inactive) | 
CC(=O)OCC[N+](C)(C)C | -0.067% [at 46 µM] (inactive) | 
Clc1ccc(Nc2nnc(Cc3ccncc3)c3ccccc23)cc1 |  | inactive
C1C[C@@H]2[C@H]3CC[C@H](C3)[C@@H]2C1 | -0.0346% (inactive) | 
O=c1[nH]ncc2ccccc12 | -0.169% (inactive) | 
CC1(C)O[C@@H]2C[C@H]3[C@@H]4C[C@H](F)C5=CC(=O)C=C[C@]5(C)[C@H]4[C@@H](O)C[C@]3(C)[C@]2(C(=O)CO)O1 | -0.0461% [at 18.6 µM] (inactive) | 
O=C(CCCN1CC=C(n2c(=O)[nH]c3ccccc32)CC1)c1ccc(F)cc1 | 0.12% [at 46 µM] (inactive) | 
CCOc1cccc(-n2cc(C(=O)N3CCN(c4cc(C(=O)O)c5ccccc5c4)CC3)nc2-c2ccc(C)cc2)c1 | 2.48% (inactive) | 
O=c1[nH]c2ccc(Cl)cc2o1 | -0.022% (inactive) | 
CC[C@]1(O)C[C@H]2CN(CCc3c([nH]c4ccccc34)[C@@](C(=O)OC)(c3cc4c(cc3OC)N(C=O)[C@H]3[C@@](O)(C(=O)OC)[C@H](OC(C)=O)[C@]5(CC)C=CCN6CC[C@]43[C@@H]65)C2)C1 | 0.0207% [at 46 µM] (inactive) | 
c1ccc(C[n+]2cccc3ccccc32)cc1 | 1.11% (inactive) | 
C[C@@H](O[C@H]1OCCN(Cc2n[nH]c(=O)[nH]2)[C@H]1c1ccc(F)cc1)c1cc(C(F)(F)F)cc(C(F)(F)F)c1 | -0.0331% [at 46 µM] (inactive) | 
O=[N+]([O-])c1cc(C2CCCCC2)c(O)c([N+](=O)[O-])c1 | -0.557% (inactive) | 
OCCOCC#CCOCCO | 0.0673% (inactive) | 
Cc1cc2c(OCC(CNC(C)(C)C)OC(=O)c3ccccc3)cccc2[nH]1 (stereo not given) | 0.671% [at 46 µM] (inactive) | 
CCCCC(CC)CN (stereo not given) | 0.0598% [at 95.7 µM] (inactive) | 
CC/C=C1/OC(=O)c2ccccc21 | -0.0599% (inactive) | 

Structure (SMILES) | fluorescence, % of fluorescent control | Potency
CCN(CC)CCNC(=O)COc1ccc(OC)cc1 | 0.079% [at 46 µM] (inactive) | 
C[C@]1(Cn2ccnn2)[C@H](C(=O)O)N2C(=O)C[C@H]2S1(=O)=O | 0.11% [at 46 µM] (inactive) | 
Cc1c(C)c2c(c(C)c1OC(=O)CCC(=O)OCCO)CC[C@@](C)(CCC[C@H](C)CCC[C@H](C)CCCC(C)C)O2 | 0.0352% [at 46 µM] (inactive) | 
C=CC(=O)[O-].C=CC(=O)[O-].[Zn+2] | -0.0081% (inactive) | 
CN1C(C(=O)Nc2ccccn2)=C(O)c2sccc2S1(=O)=O | 0.333% [at 18.6 µM] (inactive) | 
CCC1(CO)COCOC1 | 0.117% (inactive) | 
O=C1NCCN1CCO | 0.152% [at 95.7 µM] (inactive) | 
C=CCc1ccccc1OCC(O)CNC(C)C (stereo not given) | -0.0265% [at 46 µM] (inactive) | 
COc1ccccc1NC(=O)c1cc2ccccc2cc1O |  | 39.8 µM [fluorescent] (active)
COc1cc(N)c(Cl)cc1C(=O)NC1CCN(CCCOc2ccc(F)cc2)CC1OC (stereo not given) | 0.156% [at 18.6 µM] (inactive) | 
CCC(OCCCOC)OC(C)=O (stereo not given) | 0.463% [at 95.7 µM] (inactive) | 
COC(=O)CCS | -0.0806% (inactive) | 
N#CCc1ccc(Cl)cc1Cl | 0.0417% (inactive) | 
CN(C)CCC=C1c2ccccc2C=Cc2ccccc21 | -0.0488% [at 46 µM] (inactive) | 
O=C(/C=C/c1ccc(O)c(O)c1)O[C@@H]1C[C@@](OC(=O)/C=C/c2ccc(O)c(O)c2)(C(=O)O)C[C@@H](O)[C@@H]1O | 0.152% [at 46 µM] (inactive) | 
O=C1c2ccccc2C(=O)C1(O)O | 0.243% (inactive) | 
CCCCCC#CC(=O)OC | -0.0759% (inactive) | 
O=C(Cn1ccnc1[N+](=O)[O-])NCCO | -0.153% [at 46 µM] (inactive) | 
Cc1cccc(O)c1N | 0.135% (inactive) | 
C=CC(C)(CCC=C(C)C)OC(=O)CC(C)C (stereo not given) | -0.0676% (inactive) | 
